# Reference: article PMC5540273 (PLoS ONE, 2017)
# What was measured:
# Conditions in all cases: concentration: 1 μM, replicates: in singlicate; n = 1
# [1] = test system: HIPK2
# [2] = test system: HIPK3
# [3] = test system: HIPK4
# [4] = test system: HPK1
# [5] = test system: HUNK
# [6] = test system: ICK
# [7] = test system: IGF1R
# [8] = test system: T1, IKK-alpha
# T1 construct: gene CHUK
# [9] = test system: T2, IKK-beta
# T2 construct: gene IKBKB
# [10] = test system: T3, IKK-epsilon
# T3 construct: gene IKBKE
# [11] = test system: INSRR
# [12] = test system: INSR
# [13] = test system: IRAK1
# [14] = test system: IRAK3
# [15] = test system: IRAK4
# [16] = test system: ITK
# [17] = test system: JAK1(JH1domain-catalytic)
# [18] = test system: JAK1(JH2domain-pseudokinase)
# [19] = test system: JAK2(JH1domain-catalytic)
# [20] = test system: JAK3(JH1domain-catalytic)
# 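Also: KINOMEscan kinase panel screen.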
SMILES,%Inh [1] [%],%Inh [2] [%],%Inh [3] [%],%Inh [4] [%],%Inh [5] [%],%Inh [6] [%],%Inh [7] [%],%Inh [8] [%],%Inh [9] [%],%Inh [10] [%],%Inh [11] [%],%Inh [12] [%],%Inh [13] [%],%Inh [14] [%],%Inh [15] [%],%Inh [16] [%],%Inh [17] [%],%Inh [18] [%],%Inh [19] [%],%Inh [20] [%]
CC(C)N1CCC(n2cnc(-c3ccc(F)cc3)c2-c2ccnc(N)n2)CC1 [SB-223132],0,0,11,0,0,0,0,0,0,0,0,0,0,23,0,0,0,56,0,24
Cl.Fc1ccccc1COc1ccc(Nc2ncnc3ccc(-c4nnc(C(F)(F)F)o4)cc23)cc1Cl [GW424170],0,0,0,20,3,0,11,0,0,0,0,0,0,0,0,4,7,0,6,0
CN1c2ccc(-c3ccc(C(=O)NCCO)cc3)cc2-c2[nH]ncc2S1(=O)=O,52,39,16,22,0,0,7,0,0,31,0,0,14,44,0,12,5,35,13,97.2
CC(C)(C)OC(=O)NC1CCCN(c2cc(-c3ccc4c(N)n[nH]c4c3)nc(N)n2)C1 (stereo not drawn) [GSK2286096],0,12,0,26,5,7,0,0,0,12,0,0,0,0,8,6,6,15,0,0
C[C@H]1CC[C@@H](C(=O)Nc2ccccc2)CN1c1cc(-c2ccc3c(N)n[nH]c3c2)nc(N)n1 [GSK2283293],0,0,0,37,0,0,15,7,0,8,0,0,0,16,0,17,0,0,0,0
Nc1nc(-c2ccc3c(N)n[nH]c3c2)cc(N2CCC[C@@H](C(=O)Nc3ccccc3)C2)n1.O=C(O)C(F)(F)F.O=C(O)C(F)(F)F [GSK2288359],0,6,1,32,0,12,100,0,0,29,0,9,0,0,0,0,14,23,100,0
Fc1ccc(Nc2nccc(-c3c(-c4ccc(Cl)cc4)nn4ncccc34)n2)cc1F [GW829058],11,36,19,16,40,25,6,34,29,0,20,19,24,7,0,18,0,12,39,37
Oc1ccc2ncnc(Nc3ccc(OCc4ccccc4)cc3)c2c1 [GI262866],58,6,0,41,8,7,0,7,16,0,18,0,0,0,5,4,12,0,0,0
CCc1nc(-c2cccc(C)c2)c(-c2ccnc(NC(=O)c3ccccc3)c2)s1,9,0,0,0,0,59,2,0,0,100,0,29,14,1,6,16,22,3,19,8
CNc1nccc(-c2c(-c3ccc(F)cc3)ncn2C2CCN(C)CC2)n1 [SB-222903],5,0,0,0,39,0,0,0,0,0,0,5,0,0,0,5,24,5,5,0
Nc1n[nH]c2nnc(-c3ccccc3)cc12 [SB-517389],55,83,0,35,32,6,0,6,23,22,0,0,22,0,25,13,13,8,42,0
Fc1cccc(COc2ccc(Nc3ncnc4nn5ccccc5c34)cc2Cl)c1 [GW689066],0,0,0,22,28,0,0,11,0,0,0,8,8,0,0,3,2,0,0,0
CSc1ccc(NC2=C(c3ccccc3Cl)C(=O)NC2=O)cc1 [SB-342411],0,31,0,0,0,40,6,0,0,44,0,0,0,0,19,4,0,0,0,48
O=C(Nc1ccccc1F)NC1CCN(c2ccnc(Nc3ccc(F)cc3)n2)C1 (stereo not drawn) [GSK1379722],0,10,0,42,24,100,100,24,23,0,0,0,34,14,14,12,12,0,8,0
Cn1ccc2ncnc(Nc3ccc(Oc4cccc(Cl)c4)c(Cl)c3)c21,37,22,3,2,0,12,0,3,7,11,0,16,27,6,27,23,16,0,15,4
CC(=O)Nc1n[nH]c2ncc(-c3ccccc3)cc12 [SB-548492],48,34,7,23,24,28,10,0,22,0,12,0,0,25,0,0,0,87,15,0
OCCOCCn1ccc2ncnc(Nc3ccc(Oc4cccc(Cl)c4)c(Cl)c3)c21,0,0,0,0,7,0,0,0,0,0,0,0,0,0,0,0,0,38,0,0
FC(F)(F)c1cc(Nc2nccc(-c3c(-c4ccc(Cl)cc4)nn4ncccc34)n2)ccc1Cl [GW829351],0,0,0,0,67,0,0,0,0,0,0,0,0,0,0,0,0,0,13,0
O=C(NCCCN1CCCC1=O)c1cnc(NCc2cc(Cl)ccc2Cl)nc1NC1CCNCC1,0,0,13,20,0,0,0,0,0,0,13,0,37,0,2,0,1,4,33,0
CN1CCC(n2cnc(-c3ccc(F)cc3)c2-c2ccnc(NC3CCNCC3)n2)CC1 [SB-229482],45,0,0,27,0,45,0,0,0,0,0,0,20,0,4,0,0,0,18,0
Clc1cccc(-c2nc(Nc3ccncc3)c3ccccc3n2)c1 [GW873004],25,2,22,0,53,0,0,0,0,0,4,0,7,9,0,21,0,16,0,13
